Test [1] in a line: qHTS profiling for inhibitors of Plasmodium falciparum proliferation (AID 504749). Further: nearly all actives have a fitted effect of over 60% in size.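 On activity, negative = inhibition: 0% = DMSO vehicle and full inhibition = artemisinin control.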 To be noted: P. falciparum in erythrocytes, SYBR Green DNA, 72 h. The method, boiled down:
(§1)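 Each compound contacts P. falciparum-infected red blood cells for 72 h at 37 C; lysis buffer (Tris, EDTA, saponin, Triton X, SYBR Green I) is added and fluorescence measured next morning; values normalized to controls.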

Test [2] deals with 3D7. Described as above. The conditions noted are these: P. falciparum in erythrocytes, SYBR Green DNA, 72 h; series mostly up to 28.7 µM. The method, boiled down: as §1
The test system of test [3] is AA1029. The description is as above. The conditions noted are these: P. falciparum in erythrocytes, SYBR Green DNA, 72 h; series mostly up to 28.7 µM. The method, boiled down:
as §1

The subject of test [4] is AS120. Described as above. To be noted: P. falciparum in erythrocytes, SYBR Green DNA, 72 h; series mostly up to 28.7 µM. The gist of the method: as §1
For test [5], the system named is ATS189. The description is as above. The conditions noted are these: P. falciparum in erythrocytes, SYBR Green DNA, 72 h; series mostly up to 28.7 µM. The gist of the method:
as §1

In test [6] the test system is 7G8. The test is described as above. The conditions noted are these: P. falciparum in erythrocytes, SYBR Green DNA, 72 h; series mostly up to 28.7 µM. The gist of the method: as §1
The mark [7] stands for this setting: at 28.7 µM (top of the series), parasite line A.
Setting [8] is: at 28.7 µM (top of the series), parasite line B.

Structures are written as SMILES. Inconclusive results are not listed. A number with no mark means an inactive call. Active and inactive are the calls of the source. The call rests on the fitted dose curve; in most records, active means well fitted inhibition curve with a large enough effect; inconclusive means small, poorly fitted or top-dose-only effect; inactive means flat fitted curve, though single readings scatter.

In PubChem BioAssay (NCATS) one finds activity, negative = inhibition and Potency data, which are given here for 22 compounds.
Potency means the concentration at half of the fitted maximal effect.

In the case of `NC(=O)[C@@H]1CCCN1C(=O)[C@H](Cc1cnc[nH]1)NC(=O)[C@@H]1CCC(=O)N1`, the figures for the activity, negative = inhibition in test [1] (setting [7]) and in test [1] (setting [8]) were 0.117% and 4.94%, respectively. Further, the Potency result in test [2], in test [3], in test [4] and in test [5] was “inactive” each time.
Regarding `O=C(O)CC/C=C\CC[C@@H]1[C@@H](N2CCCCC2)[C@@H](O)C[C@@H]1OCc1ccc(-c2ccccc2)cc1`, the activity, negative = inhibition in test [1] (setting [7]) was 6.82%; in test [1] (setting [8]) it was 1.98%. Besides, the Potency entry in test [2], in test [3], in test [4] and in test [5] was “inactive” throughout.
Take `Oc1ccc(Cl)c2c1CCC2`: the activity, negative = inhibition in test [1] (setting [7]) was 6.7%; in test [1] (setting [8]), 4.51%. For the same compound, the Potency entry in test [2], in test [3], in test [4] and in test [5] was “inactive” in each case.
On to `O.O.O.O.O.O.O.O=S(=O)([O-])[O-].[Co+2]`, for which the Potency is 11.2 µM (active) in test [1] (parasite line A); 8.91 µM (active) in test [1] (parasite line B); 2.82 µM (active) in test [6]; 8.91 µM (active) in test [3]; 5.01 µM (active) in test [4]; 11.2 µM (active) in test [5].
For the compound `CN(C)c1ccc(C(=C2C=CC(=[N+](C)C)C=C2)c2c(O)c(S(=O)(=O)[O-])cc3cc(S(=O)(=O)O)ccc23)cc1`, the activity, negative = inhibition in test [1] (setting [7]) was -15.9%; in test [1] (setting [8]), -17.8%. Further, the Potency result in test [2], in test [3], in test [4] and in test [5] was “inactive” in each case.
Consider `COc1ccc2c(=O)c(C)c(-c3ccccc3)oc2c1CN(C)C`, for which the activity, negative = inhibition was -2.15% in test [1] (setting [7]) and -7.38% in test [1] (setting [8]). Moreover, the Potency result in test [2], in test [4] and in test [5] was “inactive” each time.
As for `CCSc1ccc2c(c1)N(CCCN1CCN(C)CC1)c1ccccc1S2`, the activity, negative = inhibition was 14.2% in test [1] (at 12.8 µM (top of the series), parasite line A) and 7.58% in test [1] (at 12.8 µM (top of the series), parasite line B). In addition, the Potency result in test [2], in test [3], in test [4] and in test [5] was “inactive” in each case.
For `COC(=O)[C@@H](N)CS`, the activity, negative = inhibition in test [1] (setting [7]) is -8.41%; in test [1] (setting [8]) it was 10.4%. Further, the Potency result in test [6], in test [3], in test [4] and in test [5] was “inactive” in each case.
Turning to `COC(=O)c1ccccc1O`, the activity, negative = inhibition in test [1] (setting [7]) was -0.0049%; in test [1] (setting [8]), 5.19%. The Potency entry in test [2], in test [3], in test [4] and in test [5] was “inactive” throughout.
Turning to `C=CCCCCCCCCC(=O)OC`, the results for the activity, negative = inhibition in test [1] (setting [7]) and in test [1] (setting [8]) were -4.4% and 10.1%, respectively. In addition, the Potency entry in test [2], in test [3], in test [4] and in test [5] was “inactive” each time.
Regarding `CO/N=C(/C(=O)N[C@@H]1C(=O)N2C(C(=O)O)=C(COC(N)=O)CS[C@H]12)c1ccco1`, the activity, negative = inhibition in test [1] (setting [7]) was 6.01%; in test [1] (setting [8]) it was 2.26%. The Potency result in test [2], in test [3], in test [4] and in test [5] was “inactive” each time.
`Cc1cc(-c2ccc(N=Nc3c(S(=O)(=O)O)cc4cc(S(=O)(=O)O)cc(N)c4c3O)c(C)c2)ccc1N=Nc1c(S(=O)(=O)O)cc2cc(S(=O)(=O)O)cc(N)c2c1O`: the Potency entry in test [2] and in test [3] was “inactive” in each case. In addition, the Potency in test [4] was 14.1 µM (active).
For `CCCCCCCCCCCCCCCCCC[N+](C)(C)CCC[Si](OC)(OC)OC`, the activity, negative = inhibition in test [1] (setting [7]) was 12.9%. Also, the Potency entry in test [2], in test [6], in test [3], in test [4] and in test [5] was “inactive” throughout.
Regarding `CC(CN(C)C)CN1c2ccccc2Sc2ccc(C(F)(F)F)cc21` (stereo not drawn), the Potency is 11.2 µM (active) in test [1] (parasite line A), 10 µM (active) in test [6] and 11.2 µM (active) in test [4]. Besides, in test [2], the Potency result was “inactive”.
On to `O=P(O)(O)OP(=O)(O)O`, for which, in test [1] (setting [7]), the activity, negative = inhibition is -13.9%. Also, in test [2], the Potency entry was “inactive”. In addition, the Potency in test [6] was 10 µM (active).
In the case of `O=C(c1cc2ccccc2o1)N1CCN(Cc2ccccc2)CC1`, the Potency in test [1] (parasite line A) was 7.94 µM (active); in test [6], 7.94 µM (active); in test [4], 8.91 µM (active).
On to `C#C[C@]1(O)CC[C@@H]2[C@H]3CCC4=CC(=O)CC[C@H]4[C@H]3C(=C)C[C@@]21CC`, for which the Potency entry in test [3], in test [4] and in test [5] was “inactive” in each case.
With `OCc1ccccc1`, the activity, negative = inhibition in test [1] (setting [8]) is -27.8%. For the same compound, the Potency in test [6] is 2.82 µM (active). Moreover, the Potency entry in test [3] is “inactive”.
As for `O=c1n(CC2CO2)c(=O)n(CC2CO2)c(=O)n1CC1CO1` (stereo not drawn), the activity, negative = inhibition in test [1] (setting [8]) is -29.5%. Besides, the Potency in test [6] is 12.6 µM (active). For the same compound, the Potency result in test [4] and in test [5] was “inactive” in each case.
On to `CCN(CC)CCC(=O)N1c2ccccc2Sc2ccc(Cl)cc21`, for which the Potency in test [6] is 8.91 µM (active). Also, the Potency entry in test [5] was “inactive”.
As to `CNC(=O)c1c(I)c(C(=O)NCC(=O)Nc2c(I)c(C(=O)O)c(I)c(C(=O)NCCO)c2I)c(I)c(N(C)C(C)=O)c1I`, the activity, negative = inhibition in test [1] (setting [8]) is 2.12%. Also, the Potency entry in test [2], in test [6], in test [3], in test [4] and in test [5] was “inactive” each time.
As for `S=C1SCN(Cc2ccccc2)CN1Cc1ccccc1`, in test [1] (setting [7]), the activity, negative = inhibition was -6.7%. Besides, the Potency entry in test [2], in test [6], in test [3], in test [4] and in test [5] was “inactive” each time.
